Reference: ChEMBL document CHEMBL3988442, “University of Dundee, Small-Polar-MMV Screening Library” (2021)

molecular target: AMP-activated protein kinase, AMPK (Homo sapiens) (UniProt P54646+O43741+P54619+Q9UGJ0+Q9Y478+Q13131+Q9UGI9); test: AMP-dependent Kinase enzyme assay. An in vitro enzyme assay that detects ADP turnover that is directly proportional to AMPK activity. This uses naive AMPK that is activated during the assay with MK-8722; format: functional; parameters: scale not given: direction of the effect not stated beside the values; conditions: 30 µM

Row | SMILES | Percent Effect
1 | CC(C)[C@@H]1CN(C(=O)C2(c3ccccc3)CCN(C)CC2)C[C@H]1C(=O)O | 3.48%
2 | Cn1cc(C2=CCN(CCCC(=O)Nc3ccc(C#N)cc3)CC2)cn1 | 7.78%
3 | CCCc1nc(C(=O)N[C@H]2COC[C@@H]2N2CCN(C)CC2)cs1 | -1.36%
4 | O=C(N1CCCC1)N1C[C@H]2CC[C@@H]1CN(Cc1ccncc1)C2 | 2.18%
5 | O=C(C1CCOCC1)N1C[C@H]2CC[C@@H]1CN(Cc1ccncc1)C2 | 0.59%
6 | CCc1ccc(OCC(=O)N2CCN(CC)CC2)cc1 | -0.678%
7 | CCc1nnc(NC(=O)CCN2CC=C(c3cnn(C)c3)CC2)s1 | 7.71%
8 | O=C(NC1CC1)[C@H]1CN(Cc2ccccc2)C[C@@H]1C(=O)c1ccccc1 | 12.8%
9 | NC1(c2nc(C(F)(F)F)cc(=O)[nH]2)CCCCC1 | -5.09%
10 | Cn1ncc2c(NC3CN4CCC3CC4)nc(-c3ccncc3)nc21 (stereo not given) | 5.93%
11 | CC(C)c1cc(N2CCC3(CCN(C)C3)C2)ncn1 (stereo not given) | -2.38%
12 | COc1ccc(F)cc1C(=O)C1CCCN(Cc2cnc(C)s2)C1 (stereo not given) | 1.8%
13 | Cc1nn(C)c2nc(N3CCCCC3c3cccnc3)sc12 (stereo not given) | -3.14%
14 | CCc1cccnc1NCc1cnc(N2CCOCC2)nc1 | 22.9%
15 | COc1ccc(NC(=O)CCN2CC=C(c3cnn(C)c3)CC2)cc1Cl | 12.5%
16 | CSc1nccc(N2CCC3(CCCN(CC4CC4)C3)C2)n1 (stereo not given) | 2.58%
17 | CC(C)NC(=O)[C@H]1CN(Cc2ccccc2)C[C@@H]1C(=O)c1ccccc1 | 7.87%
18 | Cc1nc(CC(=O)N2CCCC[C@H](N(C)C)C2)cs1 | -2.31%
19 | CCNC(=O)[C@@H]1CN(Cc2ccccc2)C[C@H]1C(=O)c1ccc(F)cc1 | 15.1%
20 | CC(Cc1cccc(F)c1)NCc1cnc(N2CCN(C)CC2)nc1 (stereo not given) | 8.49%

Row | SMILES | Percent Effect
21 | FC(F)(F)c1nc(C2CCNCC2)no1 | 5.73%
22 | Cc1cc(C(=O)NCC(=O)N2CCOCC2)nn1C(C)(C)C | 8.45%
23 | O=C1CC2(CCN(Cc3ccc(Cl)s3)C2)C(=O)N1 (stereo not given) | 12.7%
24 | O=C(O)[C@H]1CN(Cc2ccccc2)C[C@@H]1C(=O)c1ccccc1 | 12.8%
25 | O=C(c1nc(=O)[nH]c2ccccc12)N1CCCC2(CCNC2)C1 (stereo not given) | 1.4%
26 | Cc1ccc2c(CC(=O)N(C)CCN(C)C)c(C)[nH]c2c1C | -8.21%
27 | O=C(c1ccnc(-n2cnnc2)c1)N1CCCC2(CCNC2)C1 (stereo not given) | -3.71%
28 | CC(C)c1cc(N2CCCC3(CCN(C)C3)C2)ncn1 (stereo not given) | 1.53%
29 | O=C(N[C@H]1COC[C@@H]1N1CCCC1)c1csc(-c2cccs2)n1 | 2.31%
30 | CCc1ccc2ncn(Cc3ncc[nH]3)c(=O)c2c1 | 0.257%
31 | O=C(NCCc1c[nH]cn1)c1ccccc1C1CCNC1 (stereo not given) | -4.12%
32 | CCc1cccc(NC(=O)CCN2CC=C(c3cnn(C)c3)CC2)c1 | 11.6%
33 | CC(C)(C)c1cc(=O)[nH]c(C2(N)CCCC2)n1 | 3.52%
34 | Cc1nc(CC(=O)N2CCCC(N(C)Cc3ccccc3)C2)cs1 (stereo not given) | 6.8%
35 | Cc1nc(C(=O)N[C@H]2COC[C@@H]2N2CCCCC2)cs1 | 4.08%
36 | Cn1cc(C2=CCN(CCC(=O)NCc3ccc(Cl)cc3)CC2)cn1 | 6.44%
37 | NC1(c2nc(C(F)(F)F)cc(=O)[nH]2)CCCC1 | -4.13%
38 | CS(=O)(=O)c1ccc(CC(=O)N2CCN3CCNC(=O)C3C2)cc1 (stereo not given) | -2.22%
39 | c1cnc(N2C[C@@H]3CC[C@H](C2)N(Cc2ccsc2)C3)nc1 | 8.4%
40 | CCOCCC(=O)N1C[C@H]2CC[C@@H]1CN(Cc1ccncc1)C2 | 3.36%
